In PubChem BioAssay AID2014 (Sanford-Burnham Center for Chemical Genomics, 2009):
The campaign covered roughly 290,000 compounds. About 3,000 (1%) were called active. The rule behind the calls is not given here. This excerpt belongs to a sample that is enriched for actives.

Target: Polyadenylate-binding protein 1 (Homo sapiens) (UniProt P11940)
Experiment: blockers of PABP interaction with poly(A) – biochemical, fluorescence polarization, uHTS, primary screen (AID 2014);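 note: calls also rest on retests at 20 µM and on dose response follow-up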
Settings: PABP-poly(A) RNA binding, stronger effect = higher value

Sequence of Polyadenylate-binding protein 1 (Homo sapiens) (P11940 whole entry, looked up): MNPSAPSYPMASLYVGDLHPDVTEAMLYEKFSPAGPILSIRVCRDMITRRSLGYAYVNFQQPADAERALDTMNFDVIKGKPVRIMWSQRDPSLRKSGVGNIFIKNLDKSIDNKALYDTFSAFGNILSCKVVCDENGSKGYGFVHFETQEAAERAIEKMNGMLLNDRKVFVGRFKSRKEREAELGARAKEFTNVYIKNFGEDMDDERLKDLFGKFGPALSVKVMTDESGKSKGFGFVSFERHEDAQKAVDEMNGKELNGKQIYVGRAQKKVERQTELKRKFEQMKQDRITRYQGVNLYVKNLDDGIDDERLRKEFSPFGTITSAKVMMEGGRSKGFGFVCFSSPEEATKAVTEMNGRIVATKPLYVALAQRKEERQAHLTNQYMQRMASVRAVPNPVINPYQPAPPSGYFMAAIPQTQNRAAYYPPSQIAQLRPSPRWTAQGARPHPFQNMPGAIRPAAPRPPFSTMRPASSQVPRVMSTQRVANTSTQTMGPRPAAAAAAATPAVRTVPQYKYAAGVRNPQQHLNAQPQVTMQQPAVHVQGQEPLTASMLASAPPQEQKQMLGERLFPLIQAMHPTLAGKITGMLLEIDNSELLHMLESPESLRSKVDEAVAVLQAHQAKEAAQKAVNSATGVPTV

| SMILES | inhibition (at 35 µM) | inhibition (confirmation repeats, at 20 µM) [%] |
| --- | --- | --- |
| NS(=O)(=O)c1ccc(NC(=S)N2CCCC2)cc1 | 28.2% (active) | 50.5 |
| O=C1NC(c2cccc(Cl)c2)Nc2ccccc21 (configuration not stated) | -16.8% (inactive) | – |
| COCCCNS(=O)(=O)c1cccc(S(=O)(=O)c2cccc(S(=O)(=O)NCCCOC)c2)c1 | -6.2% (inactive) | – |
| COC(=O)c1ccc(N2CCOCC2)c(NC(=O)c2ccc3c(c2)OCCO3)c1 | 4.7% (inactive) | – |
| Cc1cc(=O)[nH]c(SCc2cccc(F)c2)n1 | -3.3% (inactive) | – |
| Cc1ccc(-n2ncc3c2CC(C)(C)CC3NC(=O)CCc2cnn(C)c2)cc1 (configuration not stated) | 54.6% (inactive) | 27.1 |
| c1ccc(CSc2nnc(-c3ccco3)c(-c3ccco3)n2)cc1 | 74.8% (active) | – |
| CCOC(=O)C(C)Sc1nnc(CSc2nc3nc(C)cc(C)n3n2)o1 (configuration not stated) | 2.5% (inactive) | – |
| Fc1cc(F)c2nc(Nc3nc4c(F)cccc4s3)sc2c1 | 0.5% (inactive) | – |
| O=C(CC12CC3CC(CC(C3)C1)C2)NCc1ccco1 | -13.1% (inactive) | – |
| Cn1c(-c2ccco2)nc2cc3ccccc3cc21 | 4% (inactive) | – |
| CN1/C(=c2/s/c(=C3/C(=O)N(c4ccccc4)NC3=Nc3ccccc3)n(C)c2=O)C(C)(C)c2ccccc21 | 79.2% (active) | – |
| Cc1nc(N2CCOCC2)sc1C(=O)NN | 18.5% (inactive) | – |
| CCC1(CC)Cc2ccccc2-c2nc(CCl)[nH]c(=O)c21 | -1.7% (inactive) | – |
| O=C(NCc1ccco1)/C(=C/c1ccco1)NC(=O)c1ccccc1 | -4% (inactive) | – |
| c1coc(-c2nc3nc4ccccc4n3nc2-c2ccco2)c1 | 63.7% (active) | – |
| COc1ccc(O)c(C(=O)c2cnc3c(c2)c(-c2ccc(F)cc2)c(C#N)c(=O)n3C)c1 | 7.5% (inactive) | – |
| COc1ccc(Nc2cc(Cl)ccc2C(=O)O)cn1 | 72.3% (active) | 106 |
| COc1cc(C(=O)N2CCN(C3CCC(C)CC3)CC2)cc(OC)c1OC (configuration not stated) | 7.5% (inactive) | – |
| S=C(NCc1ccco1)Nc1ccc2c(c1)OCCO2 | 76.8% (active) | 58.4 |

| SMILES | inhibition (at 35 µM) | inhibition (confirmation repeats, at 20 µM) [%] |
| --- | --- | --- |
| CC(C(=O)NCCc1ccc(S(N)(=O)=O)cc1)N1C(=O)CC(C)(C)Sc2ccccc21 (configuration not stated) | -1.3% (inactive) | – |
| COc1ccc(OC)c(Nc2nc(-c3ccc(O)c(O)c3)cs2)c1 | 88.7% (active) | – |
| Cc1c(-c2ccccc2)nc(N)c(C#N)c1-c1cccs1 | -3.2% (inactive) | – |
| O=C(c1cccs1)N(C(=O)c1cccs1)c1ccccn1 | 0.2% (inactive) | – |
| CCOc1ccc(N(C(=O)c2snc(C(N)=O)c2N)C(C(=O)NCC2CCCO2)c2c[nH]c3ccccc23)cc1 (configuration not stated) | 8.6% (inactive) | – |
| Oc1c(Cl)cc(Cl)c(Cl)c1Cc1c(O)c(Cl)cc(Cl)c1Cl | -1.5% (active) | 84.7 |
| Cc1cc(=O)oc(C)c1C(=O)Nc1cnc2ccccc2c1 | 104% (active) | – |
| CC(=O)OCc1cc2cc(C)ccc2[nH]c1=O | 9.2% (inactive) | – |
| O=C(CSc1ncn[nH]1)N/N=C/c1ccc(F)cc1 | -7.9% (inactive) | – |
| COc1ccccc1OCCCC(=O)Nc1ccc2c(c1)OCCO2 | 3.8% (inactive) | – |
| CN(C(=O)CN1C(=O)S/C(=C\c2ccccc2F)C1=O)C1CCS(=O)(=O)C1 (configuration not stated) | 11.1% (inactive) | – |
| Cc1ccc(N2NC(=O)/C(=C/C=C/c3ccco3)C2=O)cc1C | 12.2% (inactive) | – |
| O=C(Cc1ccccc1F)NC1CCSc2ccccc21 (configuration not stated) | 0.4% (inactive) | – |
| Cc1cc(C)c2c3c(sc2n1)C(c1ccccc1)C(C#N)=C(N)O3 (configuration not stated) | 120% (active) | 63.8 |
| Cc1ccc(S(=O)(=O)N2CC(C)N(S(C)(=O)=O)C2)cc1 (configuration not stated) | 2% (inactive) | – |
| Cc1onc(C(=O)Nc2ccc3c(c2)OCO3)c1[N+](=O)[O-] | 1.4% (inactive) | – |
| COc1cc(CO)ccc1OCC(=O)Nc1cccc2ccccc12 | -6.9% (inactive) | – |
| Cc1cccc2[nH]c(CN(C)C(=O)C3CCC(=O)N(CCc4ccccc4)C3)nc12 (configuration not stated) | -4.2% (inactive) | – |
| CN1/C(=C\C(=O)c2oc3ccccc3c2N)C(C)(C)c2ccccc21 | 15.4% (inactive) | – |
| Cc1cc(C(=O)CSc2nc(N)cc(=O)[nH]2)c(C)n1Cc1ccco1 | 10.5% (inactive) | – |

| SMILES | inhibition (at 35 µM) | inhibition (confirmation repeats, at 20 µM) [%] |
| --- | --- | --- |
| COc1ccccc1C1CCN(c2ccc([N+](=O)[O-])cn2)CC1 | 3.2% (inactive) | – |
| COc1ccc(Cl)cc1NC(=O)c1cccc(N2C(=O)C3CC=CCC3C2=O)c1 (configuration not stated) | -3.5% (inactive) | – |
| CCCN(c1ccc(C)cc1)c1nc(=O)c2cccnc2s1 | 71.4% (active) | – |
| Cc1ccc(C(=O)NCC(=O)NCc2cc(=O)n(C)c(=O)n2C)cc1 | 1.4% (inactive) | – |
| CC(C)(O)C#Cc1ccc(CN2CCC(CO)(CCc3ccccc3)CC2)cc1 | -2.8% (inactive) | – |
| CCC(C)Cn1c(O)cc2nn(-c3nc4ccccc4s3)c(=O)c-2c1C (configuration not stated) | 68.7% (active) | – |
| COCCN1C(=O)N(c2ccc(Cl)cc2)C(=O)C1CC(=O)Nc1cc(OC)cc(OC)c1 (configuration not stated) | -6.1% (inactive) | – |
| COc1cc(/C=C(/NC(=O)c2ccccc2)C(=O)Nc2cccc(O)c2)c([N+](=O)[O-])cc1OC | -0.9% (inactive) | – |
| CC(=O)c1ccc(OC(=O)N2CCOCC2)cc1 | -1.2% (inactive) | – |
| Cc1ccc(Nc2nc(Cl)c(C=O)s2)cc1 | 40.3% (inactive) | 44.5 |
| CC1(c2ccc3ccccc3c2)NC(=O)N(CC(N)=O)C1=O (configuration not stated) | -4.5% (inactive) | – |
| CC1(C)Oc2ccc3ccc(=O)oc3c2/C(=C/NCCO)C1=O | 51.8% (active) | – |
| CC(=O)NS(=O)(=O)c1ccccc1 | 8.1% (inactive) | – |
| COc1ccc(CCn2c(-c3ccco3)nc3nc4ccccc4nc32)cc1OC | 12.4% (inactive) | – |
| CC(=O)Nc1ccc(NC(=O)CN2C(=O)COc3ccc(S(=O)(=O)N4CCCCC4)cc32)cc1 | 0% (inactive) | – |
| CC(=O)Nc1ccc(/C=N/Nc2ccc(C(=O)c3c(C)cc4ccccn34)cc2[N+](=O)[O-])cc1 | 9% (inactive) | – |
| Cc1ccc(C(=O)NC2CCN(C(=O)Nc3ccc(F)cc3)CC2)cc1 | 10.6% (inactive) | – |
| COc1ccc(-n2c(-c3ccc(OC)c(OC)c3)n[nH]c2=S)cc1 | 4.9% (inactive) | – |
| CC(C)=N/N=C1/NC(=O)C(Cc2ccccc2)S1 (configuration not stated) | 4.2% (inactive) | – |
| COC(=O)CCCC1=CC2=CC(=O)C(C)(OC(=O)c3cccs3)C(=O)C2=CN1CC1CC1 (configuration not stated) | 32.8% (inactive) | – |
